Records with an inconclusive call do not appear. Activity calls are given as the source filed them. Unless noted, the call rests on the fitted dose curve; in most records, active means well fitted curve in the direction sought with a large enough effect in the repeat runs; inconclusive means weak or mixed curves; inactive means no such curve, though single readings can be large; an effect the other way counts as inactive or inconclusive.
How the values were obtained:
[1] = molecular target: Thyrotropin receptor (Homo sapiens) (UniProt P16473); test: qHTS assay to identify small molecule agonists of the thyroid stimulating hormone receptor (TSHR) signaling pathway (AID 1224843; calls by dose curve; further: nearly all actives have a fitted effect of over 45% in size)
Chain of Thyrotropin receptor (Homo sapiens) (P16473 whole entry, looked up): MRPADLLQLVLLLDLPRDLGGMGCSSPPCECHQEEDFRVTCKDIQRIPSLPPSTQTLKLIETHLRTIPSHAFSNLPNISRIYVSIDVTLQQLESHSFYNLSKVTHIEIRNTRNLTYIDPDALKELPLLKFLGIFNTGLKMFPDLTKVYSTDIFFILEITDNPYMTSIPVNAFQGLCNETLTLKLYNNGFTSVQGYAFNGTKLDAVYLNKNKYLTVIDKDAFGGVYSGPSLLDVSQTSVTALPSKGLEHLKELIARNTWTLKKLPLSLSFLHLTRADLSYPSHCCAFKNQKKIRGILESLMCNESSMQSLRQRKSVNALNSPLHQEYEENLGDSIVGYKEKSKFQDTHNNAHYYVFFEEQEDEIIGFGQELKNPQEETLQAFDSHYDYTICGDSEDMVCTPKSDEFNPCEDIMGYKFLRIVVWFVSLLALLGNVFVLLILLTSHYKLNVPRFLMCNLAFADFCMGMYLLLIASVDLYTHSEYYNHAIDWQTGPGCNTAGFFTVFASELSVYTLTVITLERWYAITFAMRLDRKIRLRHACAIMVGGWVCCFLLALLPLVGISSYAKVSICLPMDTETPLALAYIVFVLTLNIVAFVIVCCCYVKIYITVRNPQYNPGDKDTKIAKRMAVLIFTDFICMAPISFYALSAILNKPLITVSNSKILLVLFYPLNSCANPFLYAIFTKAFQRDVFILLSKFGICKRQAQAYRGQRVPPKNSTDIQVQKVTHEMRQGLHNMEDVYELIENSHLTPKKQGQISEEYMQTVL
In short: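 Compounds are titrated over 15 concentrations, in triplicate, onto TSHR-HEK293 cells seeded at 800/well. Plates sit 30 min at room temperature before cAMP-d2 and anti-cAMP cryptate are added; signal is read after a further hour.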

[2] = qHTS assay to identify small molecule agonists of the hypoxia (HIF-1) signaling pathway - cell viability counter screen (AID 1224844; calls by dose curve; further: nearly all actives have a fitted effect of over 50% in size)
In short: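 Cytotoxicity was measured in parallel with the HRE-driven beta-lactamase readout: after 17 hrs of compound exposure at 37C, HRE-bla ME-180 cells received CellTiter-Glo and luminescence was recorded 30 min later.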

[3] = qHTS assay to identify small molecule agonists of the hypoxia (HIF-1) signaling pathway (AID 1224846; active means well fitted activation curve with a large enough effect in the signal ratio in the repeat runs, not every such curve was filed as active; the % refers to the signal ratio)
In short: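 Compounds from the Tox21 10K library, dissolved in DMSO, are tested for induction of a hypoxia response element–controlled beta-lactamase reporter in ME-180 cells. Exposure lasts 17 hrs at 37C after a 5 hr settling period, followed by CCF4-AM FRET substrate.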

[4] = qHTS assay to identify small molecule agonists of H2AX - cell viability counter screen (AID 1224847; calls by dose curve; further: top concentration of the series differs between compounds; nearly all actives have a fitted effect of over 30% in size)
In short: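 Read-out: CellTiter-Glo luminescence, 30 min RT. Cells: wild-type CHO-K1, 1000/well, 10% FBS, plated overnight at 37C. Treatment: 15 concentrations, 3 hr, 37C, 0.76% DMSO.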

[5] = qHTS RealTime-Glo MT Cell Viability Assay in HepG2 cells - 24 hour (AID 1224867); further: nearly all actives have a fitted effect of over 50% in size
In short: (§1)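 Cells + NanoLuc/prosubstrate dispensed (600 cells/well) → 5 h at 37 C/5% CO2 → compounds in DMSO transferred → 40 h incubation at 37 C, luminescence read at 0, 8, 16, 24, 32, 40 h.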

[6] = qHTS RealTime-Glo MT Cell Viability Assay in HEK293 cells - 32 hour (AID 1224868); further: top concentration of the series differs between compounds; nearly all actives have a fitted effect of over 50% in size
In short: (§2)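 Tox21 10K qHTS, HEK293, 600 cells/well, RealTime-Glo reagent co-dispensed with cells; 5 h preincubation, compound by pintool, 37 C, luminescence at 0–40 h.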

[7] = A CellTox Green Cytotoxicity Assay to monitor cytotoxicity in HEK293 cells - 0 hour (AID 1224869); further: nearly all actives have a fitted effect of over 50% in size
In short: (§3)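 Cells (HEK293, 600/well) and dye reagent are dispensed together. After 5 h at 37 C, 23 nL compound is pinned in. Plates stay at 37 C for 40 h with fluorescence read at 0h, 8h, 16h, 24h, 32h and 40h.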

[8] = qHTS RealTime-Glo MT Cell Viability Assay in HepG2 cells - 40 hour (AID 1224870); further: nearly all actives have a fitted effect of over 50% in size
In short: (§4)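 HepG2 cells mixed with RealTime-Glo MT reagents (NanoLuc plus cell-permeant prosubstrate) were seeded at 600 cells/well, incubated 5 h at 37 C/5% CO2, then pinned with compounds in DMSO; nonlytic luminescence tracked viability during 40 h treatment.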

[9] = A CellTox Green Cytotoxicity Assay to monitor cytotoxicity in HEK293 cells - 40 hour (AID 1224871); further: nearly all actives have a fitted effect of over 45% in size
In short: as §3

[10] = qHTS RealTime-Glo MT Cell Viability Assay in HEK293 cells - 16 hour (AID 1224872)
In short: as §2

[11] = qHTS RealTime-Glo MT Cell Viability Assay in HepG2 cells - 8 hour (AID 1224873); further: nearly all actives have a fitted effect of over 55% in size
In short: as §4

[12] = qHTS RealTime-Glo MT Cell Viability Assay in HEK293 cells - 40 hour (AID 1224874); conditions: RealTime-Glo luminescence; max response: stronger effect = lower value; further: nearly all actives have a fitted effect of over 50% in size
In short: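 Real-time viability in HEK293: signal arises when living cells convert a prosubstrate for NanoLuc in the medium, so luminescence tracks viable cell number. Compound (23 nL, DMSO) added 5 h post-seeding; kinetic reads at 0–40 h, 37 C.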

[13] = A CellTox Green Cytotoxicity Assay to monitor cytotoxicity in HEK293 cells - 24 hour (AID 1224875); further: nearly all actives have a fitted effect of over 45% in size
In short: as §3

[14] = A CellTox Green Cytotoxicity Assay to monitor cytotoxicity in HepG2 cells - 16 hour (AID 1224876); further: nearly all actives have a fitted effect of over 45% in size
In short: (§5)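 Cells and non-lytic dye reagent are dispensed together (600 HepG2 cells/well) and incubated 5 h before DMSO compound transfer. Kinetic fluorescence is then recorded in the same wells during 40 h at 37 C.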

[15] = qHTS RealTime-Glo MT Cell Viability Assay in HepG2 cells - 32 hour (AID 1224877); further: nearly all actives have a fitted effect of over 55% in size
In short: as §1

[16] = A CellTox Green Cytotoxicity Assay to monitor cytotoxicity in HepG2 cells - 24 hour (AID 1224878); further: nearly all actives have a fitted effect of over 45% in size
In short: as §5

[17] = A CellTox Green Cytotoxicity Assay to monitor cytotoxicity in HepG2 cells - 40 hour (AID 1224879); further: nearly all actives have a fitted effect of over 40% in size
In short: as §5

[18] = qHTS assay to identify small molecule antagonists of the estrogen related receptor (ERR) signaling pathway from Tox21 library (AID 1224848); further: nearly all actives have a fitted effect of over 50% in size
In short: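 First, 2,000 ERR cells per well were plated and held 6 h at 37 C/5% CO2. Next, compounds in DMSO were pinned in and left 18 h at 37 C. Finally, ONE-Glo was added and luminescence read after 30 min at room temperature.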

[19] = qHTS assay to identify small molecule agonists of the estrogen related receptor (ERR) signaling pathway from Tox21 library (AID 1224849; calls by dose curve; further: nearly all actives have a fitted effect of over 15% in size); conditions: ERR reporter cell line, ONE-Glo luciferase, 18 h; at 92.4 µM (top of the series) unless noted
In short: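 Cells carrying the ERR reporter were plated and allowed to settle for 6 h, exposed to library compounds for 18 h at 37 C, then lysed with ONE-Glo and luminescence measured.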

[20] = qHTS assay to identify small molecule agonists of H2AX (AID 1224845; active means well fitted activation curve with a large enough effect in the signal ratio in the repeat runs, not every such curve was filed as active; the % refers to the signal ratio)
In short: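 Wild-type CHO-K1 cells plated overnight, then exposed 3 hr at 37C to compounds at 15 concentrations (0.76% DMSO). Lysed, then HTRF anti-pH2AX(S139)-cryptate/anti-H2AX-d2 detection after 24 hr at room temperature; emissions 665 and 620 nm.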
On the % scale 0 is the no-effect control and ±100 the full control effect.

Cc1cn([C@H]2C[C@H](F)[C@@H](CO)O2)c(=O)[nH]c1=O
inactive: Potency [1] | Potency [2] | outcome [3] | Potency [4] | Potency [5] | Potency [6] | Potency [7] | Potency [8] | Potency [9] | Potency [10] | Potency [11] | max response [12] 16.7% | Potency [13] | Potency [14] | Potency [15] | Potency [16] | Potency [17]

COC(C)(C)OC
inactive: Potency [1] | Potency [2] | outcome [3] | Potency [4] | Potency [18] | Potency [5] | Potency [6] | Potency [7] | Potency [8] | Potency [9] | Potency [10] | Potency [11] | max response [12] 15.9% | Potency [13] | Potency [14] | Potency [15] | Potency [16] | Potency [17]

CC(=O)OCCC(C)CC(C)(C)C (stereo unspecified)
inactive: Potency [1] | Potency [2] | outcome [3] | Potency [4] | Potency [18] | activity change, positive = activation [19] 4.15% | Potency [7] | Potency [8] | Potency [10] | Potency [11] | Potency [13] | Potency [14] | Potency [15] | Potency [16] | Potency [17]

C[C@H](CS)C(=O)N1CCC[C@H]1C(=O)O
inactive: Potency [1] | Potency [2] | Potency [20] | Potency [4] | Potency [5] | Potency [7] | Potency [8] | Potency [9] | Potency [10] | Potency [11] | max response [12] 9.42% | Potency [13] | Potency [14] | Potency [15] | Potency [16] | Potency [17]

CCN(CC)CCOC(=O)C(c1ccccc1)c1ccccc1
inactive: Potency [1] | Potency [2] | Potency [20] | Potency [5] | Potency [6] | Potency [7] | Potency [9] | Potency [10] | Potency [11] | max response [12] 0.0208% | Potency [13] | Potency [14] | Potency [15] | Potency [16] | Potency [17]

CCC(CO)(CO)CO
inactive: Potency [1] | Potency [2] | outcome [3] | Potency [4] | Potency [5] | Potency [7] | Potency [8] | Potency [10] | Potency [11] | max response [12] 5.95% | Potency [13] | Potency [14] | Potency [15] | Potency [16] | Potency [17]

CC(=O)OCC1=C(C(=O)O)N2C(=O)[C@@H](NC(=O)CSc3ccncc3)[C@H]2SC1
inactive: Potency [1] | Potency [2] | Potency [20] | Potency [18] | activity change, positive = activation [19] 0.532% [at 42.5 µM] | Potency [5] | Potency [6] | Potency [7] | Potency [10] | Potency [11] | max response [12] 5.21% | Potency [13] | Potency [14] | Potency [15] | Potency [16] | Potency [17]

CCCCCCCC/C=C\CCCCCCCC(=O)OCCO
inactive: Potency [1] | Potency [2] | Potency [20] | Potency [4] | Potency [7] | Potency [8] | Potency [9] | Potency [11] | max response [12] -0.425% | Potency [13] | Potency [14] | Potency [15] | Potency [16] | Potency [17]
